PubChem BioAssay AID1732 (National Center for Advancing Translational Sciences (NCATS), 2009)
The other results are listed elsewhere or left out. Inconclusive results are not listed. Active and inactive are the calls of the source. Calls come from the whole dose curve; as a rule, active = well fitted inhibition curve with a large enough effect; inconclusive = small, poorly fitted or top-dose-only effect, or effect the other way, or another doubt; inactive = no such curve, though single readings can be large or run the other way.

Each molecule was assayed against Dual specificity mitogen-activated protein kinase kinase 1 (Homo sapiens) (UniProt Q02750) (assay: Assay for Inhibitors of the ERK Signaling Pathway using a Homogeneous Screening Assay: MEK Inhibition). Conditions: series mostly up to 76.9 µM.
From the text: qHTS Assay for Inhibitors of the ERK Signaling Pathway using a Homogeneous Screening Assay
NIH Chemical Genomics Center [NCGC]
NIH Molecular Libraries Screening Centers Network [MLSCN]
Assay Submitter (PI): Dr. Wei Zheng, NCGC/NIH
The Ras/extracellular-signal-regulated kinase (ERK) mitogen activated protein (MAP) kinase signaling pathway (ERK1/2 cascade) plays is a key role in transmitting signals from the cell surface to the nucleus (Nishida and Gotoh 1993; Chang and Karin, 2001). The cascade is initiated by the small G-protein Ras, which recruits Raf […], where activation occurs. Alternatively, this pathway can be activated by elevating intracellular cAMP.
Activation of the ERK pathway is essential in increased cell division and cell survival. Sustained and constitutive activation of the ERK pathway, however, has been linked to uncontrolled cell proliferation, increased cell survival, and tumor progression. Thus, the ERK has been as an attractive target for cancer chemotherapy in the past few years (Sebolt-Leopold and Herrera, 2004). Given its physiological and pathological importance, assessment of ERK phosphorylation has been broadly performed in both basic research and drug discovery. Most assays for the measurement of ERK phosphorylation use the antibody-based detection methods, such as western blot and ELISA. These assays require multiple reagent additions with cell wash steps and are not suitable for high-throughput screening.
The current cell-based ERK phosphorylation assay was performed using AlphaScreen platform. AlphaScreen is a two bead-based proximity-dependent chemical energy transfer luminescent assay platform. The assay reagents (ERK SureFire(TM) kit) were supplied from TGR BioSciences (Australia). […]
The HTRF kinase assay (components supplied as kit by Cisbio) was chosen for the EGFR and EGFR mutant enzyme assays that applied the time resolved fluorescence resonance energy transfer (TR-FRET) principle. […]

Dual specificity mitogen-activated protein kinase kinase 1 (Homo sapiens), sequence (Q02750 whole entry, looked up): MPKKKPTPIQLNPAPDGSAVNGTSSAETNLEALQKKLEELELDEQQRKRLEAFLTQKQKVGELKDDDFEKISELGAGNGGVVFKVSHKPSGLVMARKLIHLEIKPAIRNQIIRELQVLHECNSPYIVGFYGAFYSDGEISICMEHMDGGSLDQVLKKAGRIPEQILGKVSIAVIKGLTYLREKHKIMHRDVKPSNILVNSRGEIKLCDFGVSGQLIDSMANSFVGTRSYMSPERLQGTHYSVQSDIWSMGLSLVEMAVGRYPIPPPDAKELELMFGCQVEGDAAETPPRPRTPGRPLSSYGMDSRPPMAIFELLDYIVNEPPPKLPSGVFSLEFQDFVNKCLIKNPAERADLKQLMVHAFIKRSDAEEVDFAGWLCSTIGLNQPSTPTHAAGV

outcome, inactive:
O=[N+]([O-])c1ccccc1N/N=C1\CCc2ccccc21, CN(C)c1cc2c(Nc3ccc4c(cnn4Cc4ccccc4)c3)ncnc2cn1, CCCNc1ncnc2sc(C)c(C)c12
